Assay results taken from PubChem BioAssay (NCI).
About 79,000 compounds went through this panel and 15% of them were active in at least one assay; those are over-represented in the sample as a whole. Active and inactive are the calls of the source. Rule as the data show it: active = growth inhibition above about 70%; inactive = the rest.

Experiment: NCI Yeast Anticancer Drug Screen. Data for the sgs1 mgt1 strain (AID 161);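 also: 0% = growth of cultures given vehicle only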
Details: S. cerevisiae sgs1 mgt1 strain, at 5.0 µM (retest, dose inferred, filed as 0.5), active compounds read high
How it was run: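 Growth of a repair-deficient yeast mutant was monitored after compound treatment and expressed as inhibition relative to vehicle-treated cultures.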
For O=[N+]([O-])c1cc(F)c(Sc2cc(Br)c([N+](=O)[O-])cc2F)cc1Br, the growth inhibition was -1% (inactive). For C=CS(=O)(=O)c1ccc(C)cc1, the growth inhibition was 7% (inactive). For NC(CSSCC(N)C(=O)Nc1ccc2ccccc2c1)C(=O)Nc1ccc2ccccc2c1 (stereo not given), the growth inhibition was 54% (inactive). With COc1ccc(C2=CCC3C4CC=C5CC(O)CCC5(C)C4CCC23C)s1 (stereo not given) the growth inhibition was -23% (inactive). For O=C(O)COc1ccccc1C(=O)O, the growth inhibition was 1% (inactive). For O=[N+]([O-])c1ccc(NNS(=O)(=O)c2ccccc2)c([N+](=O)[O-])c1, the growth inhibition was -3% (inactive). For CCOc1nc(N)nc(C)c1N=Nc1ccc(Cl)cc1, the growth inhibition was 14% (inactive). In the case of Nc1ccc2c(c1)CCc1ccccc1-2, the growth inhibition is reported as 2% (inactive). With O=c1c2cc3c(cc2c2cccc4c2n1CCC4)OCO3 the growth inhibition was -4% (inactive). For O=C(COc1ccc(Br)cc1Br)N1N=C(c2ccc([N+](=O)[O-])o2)CC1(O)c1ccccc1 (stereo not given), the growth inhibition was 12% (inactive). With Nc1cc(Br)cc2c1[nH]c1ccc(Br)cc12 the growth inhibition was 59% (inactive). In the case of Clc1ccccc1CCc1cc(-c2ccccc2)n[nH]1, the growth inhibition is reported as -6% (inactive). For O=C(CSc1nnc(-c2ccc(N=Cc3ccc(Cl)cc3)cc2)o1)Nc1ccccc1Cl, the growth inhibition was 7% (inactive). With COC(=O)CCCCC(=O)N(C(C)C)C(C)C the growth inhibition was -11% (inactive). With CCc1ccccc1NC(=O)C(=O)CC(=O)c1ccc(Cl)s1 the growth inhibition was -1% (inactive). With CCNC(=S)N/N=C/c1ccccn1 the growth inhibition was -29% (inactive). With [N-]=[N+]=Nc1c(C=O)c(=O)n(-c2ccccc2)c2ccccc12 the growth inhibition was -5% (inactive). With COc1cc2c(c(O)c1C)C(=O)C(Cl)=CC2=O the growth inhibition was 99% (active). For O=c1[nH]c(=O)c2cc([N+](=O)[O-])cc([N+](=O)[O-])c2[nH]1, the growth inhibition was 12% (inactive). With CCOC(=O)NC(=S)Nc1ccsc1 the growth inhibition was 1% (inactive). With O=C(/C(O)=C(\O)C(=O)N(C1CCCCC1)C1CCCCC1)N(C1CCCCC1)C1CCCCC1 the growth inhibition was 20% (inactive). In the case of Nc1nccc2c1ncn2C1C=C(CO)C(O)C1O (stereo not given), the growth inhibition is reported as 6% (inactive). With NC(=Nc1ccccc1)c1ccc2c(c1)c1c(n2Cc2ccccc2)CCCC1 the growth inhibition was -5% (inactive). With CC/C(=C(/CC)c1ccc(O)cc1)c1ccc([O-])cc1.CC/C(=C(/CC)c1ccc(O)cc1)c1ccc([O-])cc1.O=C([CH-]C(=O)c1ccccc1)c1ccccc1.O=C([CH-]C(=O)c1ccccc1)c1ccccc1.[Ti+4] the growth inhibition was 74% (active). For CC(=O)c1c(O)c2ccc(Cl)cc2[nH]c1=O, the growth inhibition was 79% (active). With CCOC(=O)c1cnccc1CC1(C#N)c2ccccc2C=CN1C(=O)c1ccccc1 (stereo not given) the growth inhibition was 4% (inactive). With O=c1cc(-c2ccccc2)oc(-c2ccccc2)c1 the growth inhibition was -71% (inactive). For CCCCCC/C=C\C=O, the growth inhibition was 3% (inactive). With O=C1NC(=O)C(c2ccccc2)(c2ccccc2)C2CC3c4[nH]c5ccccc5c4CCN3CC12 (stereo not given) the growth inhibition was 5% (inactive). With Nc1ccc(-c2ccc(N)cc2S(=O)(=O)O)c(S(=O)(=O)O)c1 the growth inhibition was -1% (inactive). With Oc1ccc2ccccc2c1/C=N\Sc1ccccc1 the growth inhibition was 15% (inactive). For CCCC(C)c1ccc(O)cc1 (stereo not given), the growth inhibition was 0% (inactive). For CCOC(=O)/C(=C\c1ccc(Cl)cc1)C(C)=O, the growth inhibition was 33% (inactive). For O=C(O)C(SC1=NNC2(C(=O)N1)c1ccccc1-c1ccccc12)SC1=NNC2(C(=O)N1)c1ccccc1-c1ccccc12, the growth inhibition was 2% (inactive). For Cc1sc(Cc2ccccc2)nc1-c1ccc(N=Cc2ccc(N(CCOS(C)(=O)=O)CCOS(C)(=O)=O)cc2)cc1, the growth inhibition was 32% (inactive). In the case of CCCCc1ccc(Nc2nc(N)c3[nH]cnc3n2)cc1, the growth inhibition is reported as 18% (inactive). In the case of O=C(c1c(F)c(F)c(F)c(F)c1F)n1c(=S)n(C(=O)c2c(F)c(F)c(F)c(F)c2F)c2ccccc21, the growth inhibition is reported as 14% (inactive). In the case of Cc1ccnc2sc3ccccc3c(=O)c12, the growth inhibition is reported as 4% (inactive). For O=[N+]([O-])c1ccc2c(c1)CCc1ccccc1-2, the growth inhibition was 12% (inactive). In the case of NNc1ccc(Br)cc1, the growth inhibition is reported as 96% (active).

Same assay, conditions: S. cerevisiae sgs1 mgt1 strain, at 50.0 µM (retest, dose inferred, filed as 5.0), active compounds read high
In the case of O=[N+]([O-])c1cc(F)c(Sc2cc(Br)c([N+](=O)[O-])cc2F)cc1Br, the growth inhibition is reported as -7% (inactive). In the case of C=CS(=O)(=O)c1ccc(C)cc1, the growth inhibition is reported as 55% (inactive). With NC(CSSCC(N)C(=O)Nc1ccc2ccccc2c1)C(=O)Nc1ccc2ccccc2c1 (stereo not given) the growth inhibition was 100% (active). For COc1ccc(C2=CCC3C4CC=C5CC(O)CCC5(C)C4CCC23C)s1 (stereo not given), the growth inhibition was 82% (active). In the case of O=C(O)COc1ccccc1C(=O)O, the growth inhibition is reported as 0% (inactive). With O=[N+]([O-])c1ccc(NNS(=O)(=O)c2ccccc2)c([N+](=O)[O-])c1 the growth inhibition was 13% (inactive). In the case of CCOc1nc(N)nc(C)c1N=Nc1ccc(Cl)cc1, the growth inhibition is reported as 75% (active). With Nc1ccc2c(c1)CCc1ccccc1-2 the growth inhibition was 52% (inactive). In the case of O=c1c2cc3c(cc2c2cccc4c2n1CCC4)OCO3, the growth inhibition is reported as 13% (inactive). In the case of O=C(COc1ccc(Br)cc1Br)N1N=C(c2ccc([N+](=O)[O-])o2)CC1(O)c1ccccc1 (stereo not given), the growth inhibition is reported as 12% (inactive). For Nc1cc(Br)cc2c1[nH]c1ccc(Br)cc12, the growth inhibition was 99% (active). For Clc1ccccc1CCc1cc(-c2ccccc2)n[nH]1, the growth inhibition was 97% (active). For O=C(CSc1nnc(-c2ccc(N=Cc3ccc(Cl)cc3)cc2)o1)Nc1ccccc1Cl, the growth inhibition was 40% (inactive). For COC(=O)CCCCC(=O)N(C(C)C)C(C)C, the growth inhibition was -11% (inactive). With CCc1ccccc1NC(=O)C(=O)CC(=O)c1ccc(Cl)s1 the growth inhibition was 2% (inactive). With CCNC(=S)N/N=C/c1ccccn1 the growth inhibition was 95% (active). In the case of [N-]=[N+]=Nc1c(C=O)c(=O)n(-c2ccccc2)c2ccccc12, the growth inhibition is reported as 47% (inactive). In the case of COc1cc2c(c(O)c1C)C(=O)C(Cl)=CC2=O, the growth inhibition is reported as 98% (active). For O=c1[nH]c(=O)c2cc([N+](=O)[O-])cc([N+](=O)[O-])c2[nH]1, the growth inhibition was 78% (active). In the case of CCOC(=O)NC(=S)Nc1ccsc1, the growth inhibition is reported as 0% (inactive). With O=C(/C(O)=C(\O)C(=O)N(C1CCCCC1)C1CCCCC1)N(C1CCCCC1)C1CCCCC1 the growth inhibition was 87% (active). In the case of Nc1nccc2c1ncn2C1C=C(CO)C(O)C1O (stereo not given), the growth inhibition is reported as 80% (active). For NC(=Nc1ccccc1)c1ccc2c(c1)c1c(n2Cc2ccccc2)CCCC1, the growth inhibition was 99% (active). For CC/C(=C(/CC)c1ccc(O)cc1)c1ccc([O-])cc1.CC/C(=C(/CC)c1ccc(O)cc1)c1ccc([O-])cc1.O=C([CH-]C(=O)c1ccccc1)c1ccccc1.O=C([CH-]C(=O)c1ccccc1)c1ccccc1.[Ti+4], the growth inhibition was 98% (active). In the case of CC(=O)c1c(O)c2ccc(Cl)cc2[nH]c1=O, the growth inhibition is reported as 95% (active). For CCOC(=O)c1cnccc1CC1(C#N)c2ccccc2C=CN1C(=O)c1ccccc1 (stereo not given), the growth inhibition was 67% (inactive). For O=c1cc(-c2ccccc2)oc(-c2ccccc2)c1, the growth inhibition was -59% (inactive). For CCCCCC/C=C\C=O, the growth inhibition was 17% (inactive). For O=C1NC(=O)C(c2ccccc2)(c2ccccc2)C2CC3c4[nH]c5ccccc5c4CCN3CC12 (stereo not given), the growth inhibition was 65% (inactive). With Nc1ccc(-c2ccc(N)cc2S(=O)(=O)O)c(S(=O)(=O)O)c1 the growth inhibition was -1% (inactive). For Oc1ccc2ccccc2c1/C=N\Sc1ccccc1, the growth inhibition was 99% (active). For CCCC(C)c1ccc(O)cc1 (stereo not given), the growth inhibition was 16% (inactive). In the case of CCOC(=O)/C(=C\c1ccc(Cl)cc1)C(C)=O, the growth inhibition is reported as 98% (active). With O=C(O)C(SC1=NNC2(C(=O)N1)c1ccccc1-c1ccccc12)SC1=NNC2(C(=O)N1)c1ccccc1-c1ccccc12 the growth inhibition was 96% (active). In the case of Cc1sc(Cc2ccccc2)nc1-c1ccc(N=Cc2ccc(N(CCOS(C)(=O)=O)CCOS(C)(=O)=O)cc2)cc1, the growth inhibition is reported as 95% (active). In the case of CCCCc1ccc(Nc2nc(N)c3[nH]cnc3n2)cc1, the growth inhibition is reported as 31% (inactive). In the case of O=C(c1c(F)c(F)c(F)c(F)c1F)n1c(=S)n(C(=O)c2c(F)c(F)c(F)c(F)c2F)c2ccccc21, the growth inhibition is reported as 93% (active). For Cc1ccnc2sc3ccccc3c(=O)c12, the growth inhibition was 92% (active). In the case of O=[N+]([O-])c1ccc2c(c1)CCc1ccccc1-2, the growth inhibition is reported as 75% (active). For NNc1ccc(Br)cc1, the growth inhibition was 99% (active).
